Unmarked numbers belong to inactive results.

What all share (assay): log2 ratio of Biotin-Ahx-Ub-VS probe labelling (fragment/DMSO); higher = less target engagement (more negative = stronger competition), active = hit call of the paper (q ≤ 0.05, log2 ratio ≤ -1)
Holding throughout (details): compound concentration: 200 uM; treatment time: 3 h

One test deals with T1, USP42 (UniProt Q9H9J4).
T1 sequence (whole entry): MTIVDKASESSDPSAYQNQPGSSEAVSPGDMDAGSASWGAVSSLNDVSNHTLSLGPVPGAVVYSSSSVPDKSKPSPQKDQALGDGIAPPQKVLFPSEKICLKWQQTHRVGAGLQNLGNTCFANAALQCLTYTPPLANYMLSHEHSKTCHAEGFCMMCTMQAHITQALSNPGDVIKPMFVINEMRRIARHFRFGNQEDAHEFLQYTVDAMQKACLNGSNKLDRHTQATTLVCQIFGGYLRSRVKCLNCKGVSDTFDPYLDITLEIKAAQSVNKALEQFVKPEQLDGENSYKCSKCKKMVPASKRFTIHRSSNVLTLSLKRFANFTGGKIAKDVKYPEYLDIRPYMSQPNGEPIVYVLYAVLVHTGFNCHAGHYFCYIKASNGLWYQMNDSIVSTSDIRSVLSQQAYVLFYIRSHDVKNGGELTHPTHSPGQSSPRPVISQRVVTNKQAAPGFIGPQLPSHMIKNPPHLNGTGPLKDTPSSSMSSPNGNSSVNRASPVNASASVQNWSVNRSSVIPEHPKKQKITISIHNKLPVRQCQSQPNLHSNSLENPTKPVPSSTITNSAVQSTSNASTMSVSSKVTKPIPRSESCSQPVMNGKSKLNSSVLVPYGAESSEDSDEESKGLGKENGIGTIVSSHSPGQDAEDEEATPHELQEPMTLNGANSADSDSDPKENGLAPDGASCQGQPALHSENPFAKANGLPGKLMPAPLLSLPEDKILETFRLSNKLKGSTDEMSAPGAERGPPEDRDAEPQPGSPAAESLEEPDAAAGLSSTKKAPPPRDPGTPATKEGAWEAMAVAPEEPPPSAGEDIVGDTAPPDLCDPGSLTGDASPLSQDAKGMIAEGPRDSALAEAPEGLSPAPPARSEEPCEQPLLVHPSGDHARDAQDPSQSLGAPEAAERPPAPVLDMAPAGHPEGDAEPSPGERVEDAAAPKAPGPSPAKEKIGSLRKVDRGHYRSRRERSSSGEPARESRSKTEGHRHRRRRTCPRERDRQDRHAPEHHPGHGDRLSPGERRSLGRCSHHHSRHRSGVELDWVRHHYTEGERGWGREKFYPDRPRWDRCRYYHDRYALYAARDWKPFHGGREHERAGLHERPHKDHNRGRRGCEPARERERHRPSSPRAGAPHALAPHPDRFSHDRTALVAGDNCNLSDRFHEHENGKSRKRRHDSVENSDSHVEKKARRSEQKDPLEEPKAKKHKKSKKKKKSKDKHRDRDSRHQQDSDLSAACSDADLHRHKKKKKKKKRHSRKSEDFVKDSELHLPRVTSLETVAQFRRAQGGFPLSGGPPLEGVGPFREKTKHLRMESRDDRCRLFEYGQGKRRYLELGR
A digest of the protocol:
(§1)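 Labelled DUBs from HEK293T lysate were NeutrAvidin-enriched, digested with LysC and trypsin, and run by diaPASEF LC-MS/MS. Before that, each 495 µg sample in Tris/CHAPS/IGEPAL buffer with protease inhibitors was treated in triplicate with fragment at 200 µM or vehicle for 3 h, then with Biotin-Ahx-Ub-VS at 0.5 µM final for 1 h. Values are average log2 ratios of fragment over vehicle by unpaired t-test, based on global-median-normalised Spectronaut label-free quantities from proteins with ≥2 unique peptides.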

In another test the target is USP46 (UniProt P62068). The essentials:
as §1

For the next test, the target named is T2, USP47 (UniProt Q96K76).
T2 sequence (whole entry): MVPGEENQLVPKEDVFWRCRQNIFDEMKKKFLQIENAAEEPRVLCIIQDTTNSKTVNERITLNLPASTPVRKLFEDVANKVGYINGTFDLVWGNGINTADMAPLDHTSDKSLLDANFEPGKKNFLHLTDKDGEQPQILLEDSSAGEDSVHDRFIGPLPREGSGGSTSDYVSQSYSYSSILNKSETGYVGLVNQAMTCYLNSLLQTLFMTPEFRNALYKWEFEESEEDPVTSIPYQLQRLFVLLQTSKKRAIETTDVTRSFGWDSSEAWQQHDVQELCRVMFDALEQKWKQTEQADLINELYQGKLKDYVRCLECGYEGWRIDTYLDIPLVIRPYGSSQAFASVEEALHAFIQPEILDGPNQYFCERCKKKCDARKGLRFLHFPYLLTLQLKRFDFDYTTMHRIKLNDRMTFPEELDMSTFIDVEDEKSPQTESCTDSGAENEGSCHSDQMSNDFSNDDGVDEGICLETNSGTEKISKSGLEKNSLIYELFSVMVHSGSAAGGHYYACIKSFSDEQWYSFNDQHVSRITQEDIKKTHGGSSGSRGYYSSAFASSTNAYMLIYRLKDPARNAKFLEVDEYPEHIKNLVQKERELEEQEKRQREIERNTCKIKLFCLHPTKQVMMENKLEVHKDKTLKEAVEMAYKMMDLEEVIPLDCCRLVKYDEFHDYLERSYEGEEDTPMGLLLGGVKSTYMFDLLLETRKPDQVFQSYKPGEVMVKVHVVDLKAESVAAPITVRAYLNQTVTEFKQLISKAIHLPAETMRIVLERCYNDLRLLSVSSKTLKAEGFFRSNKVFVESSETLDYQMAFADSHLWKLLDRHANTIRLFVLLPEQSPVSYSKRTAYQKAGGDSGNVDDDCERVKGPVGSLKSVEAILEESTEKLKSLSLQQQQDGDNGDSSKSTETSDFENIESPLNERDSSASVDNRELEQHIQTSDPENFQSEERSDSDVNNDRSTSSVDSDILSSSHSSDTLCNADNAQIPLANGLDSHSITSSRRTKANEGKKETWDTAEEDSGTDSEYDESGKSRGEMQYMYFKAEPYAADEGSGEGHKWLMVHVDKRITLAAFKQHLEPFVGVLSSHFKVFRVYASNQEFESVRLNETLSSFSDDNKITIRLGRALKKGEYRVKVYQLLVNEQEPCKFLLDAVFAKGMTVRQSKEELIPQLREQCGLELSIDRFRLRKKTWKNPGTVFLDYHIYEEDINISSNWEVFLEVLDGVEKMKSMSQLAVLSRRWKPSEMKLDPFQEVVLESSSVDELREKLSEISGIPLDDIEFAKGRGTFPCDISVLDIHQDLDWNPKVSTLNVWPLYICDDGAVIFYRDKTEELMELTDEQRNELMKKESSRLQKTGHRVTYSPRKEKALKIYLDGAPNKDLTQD
The essentials:
as §1

Another test concerns the target T3, USP48 (UniProt Q86UV5).
T3 sequence (whole entry): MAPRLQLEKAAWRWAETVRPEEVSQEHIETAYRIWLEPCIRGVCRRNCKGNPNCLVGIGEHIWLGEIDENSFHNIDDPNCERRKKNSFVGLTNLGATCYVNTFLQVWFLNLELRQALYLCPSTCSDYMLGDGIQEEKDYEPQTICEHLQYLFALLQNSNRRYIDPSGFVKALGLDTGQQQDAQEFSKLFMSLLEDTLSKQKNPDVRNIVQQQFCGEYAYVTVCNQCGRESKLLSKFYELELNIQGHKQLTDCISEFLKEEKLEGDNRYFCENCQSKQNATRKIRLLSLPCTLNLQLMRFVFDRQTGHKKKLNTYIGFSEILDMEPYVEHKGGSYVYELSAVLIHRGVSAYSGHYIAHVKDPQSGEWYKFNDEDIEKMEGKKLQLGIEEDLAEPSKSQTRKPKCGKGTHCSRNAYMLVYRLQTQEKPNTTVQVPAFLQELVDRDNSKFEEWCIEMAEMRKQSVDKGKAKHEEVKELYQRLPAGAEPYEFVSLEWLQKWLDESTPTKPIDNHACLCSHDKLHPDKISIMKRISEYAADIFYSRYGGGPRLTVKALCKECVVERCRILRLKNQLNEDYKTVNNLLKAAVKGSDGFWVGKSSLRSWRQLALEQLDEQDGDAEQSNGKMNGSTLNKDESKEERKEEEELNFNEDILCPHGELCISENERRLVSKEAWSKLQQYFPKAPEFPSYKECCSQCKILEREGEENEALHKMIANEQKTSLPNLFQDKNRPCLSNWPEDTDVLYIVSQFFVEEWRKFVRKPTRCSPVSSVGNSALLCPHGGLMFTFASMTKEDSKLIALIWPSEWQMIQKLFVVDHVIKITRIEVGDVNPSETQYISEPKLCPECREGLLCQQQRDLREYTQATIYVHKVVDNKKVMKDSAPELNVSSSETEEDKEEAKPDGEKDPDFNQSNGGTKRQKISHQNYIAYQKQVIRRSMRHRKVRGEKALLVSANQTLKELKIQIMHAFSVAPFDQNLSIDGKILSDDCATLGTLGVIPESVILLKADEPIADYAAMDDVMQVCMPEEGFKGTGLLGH
The essentials: as §1

In another test the target is T4, USP5 (UniProt P45974).
T4 sequence (whole entry): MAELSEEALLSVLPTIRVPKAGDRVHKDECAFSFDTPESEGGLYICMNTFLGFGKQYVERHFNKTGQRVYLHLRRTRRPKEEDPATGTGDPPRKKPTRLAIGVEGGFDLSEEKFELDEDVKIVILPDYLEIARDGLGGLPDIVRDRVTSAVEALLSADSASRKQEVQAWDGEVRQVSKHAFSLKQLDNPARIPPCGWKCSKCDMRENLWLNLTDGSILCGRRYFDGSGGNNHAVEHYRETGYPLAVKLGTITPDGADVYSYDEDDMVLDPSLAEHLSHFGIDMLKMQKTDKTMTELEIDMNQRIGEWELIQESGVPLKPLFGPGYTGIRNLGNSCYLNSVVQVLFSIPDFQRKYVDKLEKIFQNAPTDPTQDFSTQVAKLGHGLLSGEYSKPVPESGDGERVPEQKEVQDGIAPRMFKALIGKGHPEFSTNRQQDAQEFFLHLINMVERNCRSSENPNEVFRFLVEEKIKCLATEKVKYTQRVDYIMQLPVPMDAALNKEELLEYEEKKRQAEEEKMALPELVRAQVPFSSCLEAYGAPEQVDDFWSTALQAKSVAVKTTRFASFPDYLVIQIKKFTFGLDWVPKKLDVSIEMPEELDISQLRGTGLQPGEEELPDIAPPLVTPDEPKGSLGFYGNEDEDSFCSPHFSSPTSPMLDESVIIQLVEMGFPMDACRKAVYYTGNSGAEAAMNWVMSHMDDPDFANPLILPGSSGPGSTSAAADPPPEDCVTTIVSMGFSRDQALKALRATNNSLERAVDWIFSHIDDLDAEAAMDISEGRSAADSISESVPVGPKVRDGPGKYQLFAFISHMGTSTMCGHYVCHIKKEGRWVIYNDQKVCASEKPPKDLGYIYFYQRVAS
The essentials:
as §1

For another test, the target named is USP54 (UniProt Q70EL1). The essentials:
as §1

The target of a further test is USP7 (UniProt Q93009). The essentials: as §1
Sequence of USP7 (Q93009 whole entry, looked up): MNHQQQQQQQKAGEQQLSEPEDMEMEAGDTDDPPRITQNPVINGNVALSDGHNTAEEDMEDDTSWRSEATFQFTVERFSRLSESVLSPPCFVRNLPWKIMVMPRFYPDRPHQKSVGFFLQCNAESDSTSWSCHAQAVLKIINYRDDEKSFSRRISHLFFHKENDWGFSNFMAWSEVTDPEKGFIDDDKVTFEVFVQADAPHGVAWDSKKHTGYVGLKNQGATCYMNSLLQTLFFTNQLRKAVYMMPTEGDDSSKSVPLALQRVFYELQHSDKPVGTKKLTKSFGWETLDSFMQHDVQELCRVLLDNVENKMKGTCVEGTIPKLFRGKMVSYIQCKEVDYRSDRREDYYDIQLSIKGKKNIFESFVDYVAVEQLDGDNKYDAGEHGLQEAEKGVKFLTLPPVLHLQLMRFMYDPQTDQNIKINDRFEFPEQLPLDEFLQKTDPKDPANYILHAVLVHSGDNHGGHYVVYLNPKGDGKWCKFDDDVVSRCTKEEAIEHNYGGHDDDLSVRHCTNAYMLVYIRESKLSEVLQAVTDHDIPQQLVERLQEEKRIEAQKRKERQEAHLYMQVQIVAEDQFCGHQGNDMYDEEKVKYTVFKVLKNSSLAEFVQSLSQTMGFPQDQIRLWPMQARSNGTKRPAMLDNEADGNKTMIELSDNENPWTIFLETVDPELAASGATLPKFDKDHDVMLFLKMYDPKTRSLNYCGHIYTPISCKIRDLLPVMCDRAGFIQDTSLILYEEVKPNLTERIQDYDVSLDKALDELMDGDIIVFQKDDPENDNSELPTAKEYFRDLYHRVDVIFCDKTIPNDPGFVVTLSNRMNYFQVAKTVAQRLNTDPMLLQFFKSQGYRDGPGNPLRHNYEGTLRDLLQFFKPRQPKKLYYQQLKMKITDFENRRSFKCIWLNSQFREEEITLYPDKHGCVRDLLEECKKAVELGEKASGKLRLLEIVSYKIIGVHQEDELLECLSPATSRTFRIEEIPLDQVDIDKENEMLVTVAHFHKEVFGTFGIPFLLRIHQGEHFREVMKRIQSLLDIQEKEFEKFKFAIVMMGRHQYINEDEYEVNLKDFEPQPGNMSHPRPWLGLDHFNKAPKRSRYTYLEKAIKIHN
The next test addresses T5, USP8 (UniProt P40818).
T5 sequence (whole entry): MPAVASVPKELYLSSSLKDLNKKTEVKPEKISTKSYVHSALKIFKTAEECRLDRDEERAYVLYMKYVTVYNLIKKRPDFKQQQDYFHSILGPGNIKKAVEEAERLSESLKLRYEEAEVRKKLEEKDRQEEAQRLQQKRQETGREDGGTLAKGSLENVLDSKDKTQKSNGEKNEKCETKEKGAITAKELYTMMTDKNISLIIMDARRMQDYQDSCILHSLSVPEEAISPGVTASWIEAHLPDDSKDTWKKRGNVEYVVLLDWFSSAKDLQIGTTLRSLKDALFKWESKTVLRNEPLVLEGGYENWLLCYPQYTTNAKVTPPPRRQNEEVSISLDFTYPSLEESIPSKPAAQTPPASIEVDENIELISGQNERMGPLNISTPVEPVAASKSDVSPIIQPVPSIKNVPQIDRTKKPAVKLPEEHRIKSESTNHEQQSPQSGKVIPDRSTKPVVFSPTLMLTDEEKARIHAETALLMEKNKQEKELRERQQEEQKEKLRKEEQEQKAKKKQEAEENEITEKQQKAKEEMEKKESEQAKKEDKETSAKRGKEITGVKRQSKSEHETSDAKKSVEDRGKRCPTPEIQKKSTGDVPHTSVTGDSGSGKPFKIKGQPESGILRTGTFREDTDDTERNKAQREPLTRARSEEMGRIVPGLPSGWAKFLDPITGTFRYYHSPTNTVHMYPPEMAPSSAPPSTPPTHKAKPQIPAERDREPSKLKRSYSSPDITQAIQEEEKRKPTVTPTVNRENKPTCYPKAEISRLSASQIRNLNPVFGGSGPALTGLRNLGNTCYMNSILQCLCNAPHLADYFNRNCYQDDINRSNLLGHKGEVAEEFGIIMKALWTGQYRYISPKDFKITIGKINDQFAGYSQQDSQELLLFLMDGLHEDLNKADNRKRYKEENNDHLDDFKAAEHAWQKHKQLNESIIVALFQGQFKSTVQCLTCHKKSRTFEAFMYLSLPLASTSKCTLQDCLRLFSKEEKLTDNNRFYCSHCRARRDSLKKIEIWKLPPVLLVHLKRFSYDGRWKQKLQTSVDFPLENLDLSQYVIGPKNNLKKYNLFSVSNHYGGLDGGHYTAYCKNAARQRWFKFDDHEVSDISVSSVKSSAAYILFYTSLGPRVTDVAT
The essentials:
as §1

A further test has as its target USP9X (UniProt Q93008). The essentials:
as §1

Another test deals with UniProt O00487. The essentials: as §1
Sequence of UniProt O00487 (O00487 whole entry): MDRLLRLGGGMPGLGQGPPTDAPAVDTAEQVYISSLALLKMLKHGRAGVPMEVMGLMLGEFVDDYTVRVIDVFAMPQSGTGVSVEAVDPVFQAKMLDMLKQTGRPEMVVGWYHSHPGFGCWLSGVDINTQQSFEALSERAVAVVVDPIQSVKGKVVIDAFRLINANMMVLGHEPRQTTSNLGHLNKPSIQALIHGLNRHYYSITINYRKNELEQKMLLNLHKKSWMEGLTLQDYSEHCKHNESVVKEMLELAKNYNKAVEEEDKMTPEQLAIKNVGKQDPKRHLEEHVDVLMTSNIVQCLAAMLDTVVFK

Sequence of USP46 (P62068 whole entry): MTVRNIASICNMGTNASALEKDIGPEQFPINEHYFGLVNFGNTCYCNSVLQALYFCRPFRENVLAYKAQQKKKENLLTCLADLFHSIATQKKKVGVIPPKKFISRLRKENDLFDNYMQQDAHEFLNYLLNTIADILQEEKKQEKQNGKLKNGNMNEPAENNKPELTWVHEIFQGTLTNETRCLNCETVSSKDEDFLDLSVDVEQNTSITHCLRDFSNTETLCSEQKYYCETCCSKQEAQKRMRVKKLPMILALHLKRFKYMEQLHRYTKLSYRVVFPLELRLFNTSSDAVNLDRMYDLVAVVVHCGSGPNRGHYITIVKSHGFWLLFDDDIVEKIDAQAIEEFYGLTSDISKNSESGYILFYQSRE
Sequence of USP9X (Q93008 whole entry): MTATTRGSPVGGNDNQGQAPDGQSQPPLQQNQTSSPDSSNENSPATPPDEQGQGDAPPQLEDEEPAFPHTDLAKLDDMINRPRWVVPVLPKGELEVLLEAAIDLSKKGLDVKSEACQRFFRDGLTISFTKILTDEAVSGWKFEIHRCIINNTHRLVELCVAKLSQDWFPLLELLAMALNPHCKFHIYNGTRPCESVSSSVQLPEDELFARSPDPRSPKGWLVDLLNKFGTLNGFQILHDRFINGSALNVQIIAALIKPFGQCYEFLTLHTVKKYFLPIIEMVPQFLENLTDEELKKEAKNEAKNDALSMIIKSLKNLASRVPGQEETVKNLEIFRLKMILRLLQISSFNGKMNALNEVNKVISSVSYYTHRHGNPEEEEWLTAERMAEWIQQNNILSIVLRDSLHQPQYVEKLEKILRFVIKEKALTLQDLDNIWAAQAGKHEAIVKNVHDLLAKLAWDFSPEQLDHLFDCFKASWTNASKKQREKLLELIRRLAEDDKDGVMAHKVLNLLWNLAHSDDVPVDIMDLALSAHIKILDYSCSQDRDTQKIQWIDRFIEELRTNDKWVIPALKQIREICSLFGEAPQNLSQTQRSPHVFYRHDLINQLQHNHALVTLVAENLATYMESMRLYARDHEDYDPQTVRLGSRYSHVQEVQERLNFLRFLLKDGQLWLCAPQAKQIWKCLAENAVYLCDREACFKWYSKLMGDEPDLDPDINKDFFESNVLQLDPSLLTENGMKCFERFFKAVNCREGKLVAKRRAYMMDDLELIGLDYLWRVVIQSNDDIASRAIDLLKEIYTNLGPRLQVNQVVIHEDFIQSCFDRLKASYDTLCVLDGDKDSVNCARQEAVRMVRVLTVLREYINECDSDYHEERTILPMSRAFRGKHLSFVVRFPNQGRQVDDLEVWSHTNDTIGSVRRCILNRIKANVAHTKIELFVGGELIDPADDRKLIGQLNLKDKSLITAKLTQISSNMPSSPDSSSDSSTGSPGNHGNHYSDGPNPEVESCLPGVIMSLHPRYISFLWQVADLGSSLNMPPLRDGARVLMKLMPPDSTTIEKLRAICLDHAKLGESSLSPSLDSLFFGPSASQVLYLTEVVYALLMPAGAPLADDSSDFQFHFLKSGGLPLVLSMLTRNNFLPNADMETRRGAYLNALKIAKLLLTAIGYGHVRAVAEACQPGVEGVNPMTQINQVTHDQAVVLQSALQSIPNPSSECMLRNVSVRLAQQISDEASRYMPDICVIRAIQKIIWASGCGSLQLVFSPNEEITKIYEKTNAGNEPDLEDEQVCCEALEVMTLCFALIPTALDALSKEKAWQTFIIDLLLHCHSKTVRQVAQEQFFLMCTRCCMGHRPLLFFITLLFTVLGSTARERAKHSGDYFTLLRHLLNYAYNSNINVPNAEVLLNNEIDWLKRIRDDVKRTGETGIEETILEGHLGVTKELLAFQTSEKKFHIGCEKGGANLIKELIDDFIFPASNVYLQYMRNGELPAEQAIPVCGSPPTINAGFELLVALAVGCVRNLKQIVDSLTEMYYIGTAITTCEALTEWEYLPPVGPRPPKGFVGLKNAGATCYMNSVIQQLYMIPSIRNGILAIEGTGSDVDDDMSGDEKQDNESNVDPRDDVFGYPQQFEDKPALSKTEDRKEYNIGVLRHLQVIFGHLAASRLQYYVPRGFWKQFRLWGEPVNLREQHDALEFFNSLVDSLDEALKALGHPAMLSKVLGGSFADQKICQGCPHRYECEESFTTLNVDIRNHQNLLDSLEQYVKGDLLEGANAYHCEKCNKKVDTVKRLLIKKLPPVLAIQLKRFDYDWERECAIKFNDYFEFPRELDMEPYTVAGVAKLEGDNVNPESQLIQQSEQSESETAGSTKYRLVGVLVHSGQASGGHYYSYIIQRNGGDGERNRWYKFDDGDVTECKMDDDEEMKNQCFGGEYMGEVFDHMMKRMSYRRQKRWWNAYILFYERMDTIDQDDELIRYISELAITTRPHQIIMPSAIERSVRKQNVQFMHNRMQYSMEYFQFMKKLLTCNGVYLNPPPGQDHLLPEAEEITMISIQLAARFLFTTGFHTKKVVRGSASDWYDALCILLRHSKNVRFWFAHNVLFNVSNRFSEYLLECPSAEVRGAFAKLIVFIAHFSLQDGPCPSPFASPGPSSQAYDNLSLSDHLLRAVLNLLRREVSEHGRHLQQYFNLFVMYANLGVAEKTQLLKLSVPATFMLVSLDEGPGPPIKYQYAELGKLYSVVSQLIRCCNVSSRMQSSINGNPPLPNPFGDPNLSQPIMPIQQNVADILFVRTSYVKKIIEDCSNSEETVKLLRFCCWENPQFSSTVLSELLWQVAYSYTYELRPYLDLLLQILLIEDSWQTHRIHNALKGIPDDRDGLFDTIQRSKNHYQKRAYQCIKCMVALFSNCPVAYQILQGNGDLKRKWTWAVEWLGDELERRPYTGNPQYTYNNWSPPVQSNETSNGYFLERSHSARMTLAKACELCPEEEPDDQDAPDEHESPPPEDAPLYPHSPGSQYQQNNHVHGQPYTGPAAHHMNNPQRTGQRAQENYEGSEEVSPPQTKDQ

Take `Cc1nnc(C(NC(=O)CCl)c2ccccc2)n1C` (stereo not given): the “log2 ratio of Biotin-Ahx-Ub-VS probe labelling” value (“log2 ratio” for short) was 0.478 in the test with USP42; 0.418 with USP46; 0.26 with USP47; 0.313 in the test with USP48; 0.627 with USP5; 0.407 with USP54. Besides, the “log2 ratio” value with USP7 was 0.438; with USP8 it was 0.467; with USP9X, 0.432; in the test with UniProt O00487, 0.442.

In the case of `CC1Cc2ccccc2N1C(=O)CCl` (stereo not given), the “log2 ratio” value with USP42 was -0.0391; with USP46, -0.226; with USP47, -0.675; with USP48 it was -0.686; in the test with USP5, 0.363; in the test with USP54 it was 0.538. Besides, the “log2 ratio” value with USP7 is -1.33 (active); in the test with USP8, -0.238; in the test with USP9X it was -0.267; with UniProt O00487, -0.194.

`O=C(CCl)NC(Cn1ccccc1=O)c1ccccc1` (stereo not given): the “log2 ratio” value in the test with USP42 was -0.346; with USP46, 0.258; in the test with USP47, -0.4; with USP48, 0.0761; in the test with USP5 it was 0.132; with USP54, 0.317. Besides, the “log2 ratio” value is -0.205 in the test with USP7, -0.0535 with USP8, -0.00544 with USP9X and 0.0216 with UniProt O00487.

For the origin of these results see the supplement of paper PMC11732987, “Enantioselective OTUD7B fragment discovery through chemoproteomics screening and high-throughput optimisation” (Communications Chemistry, 2025).
